Sampled rows, rich in hits. Any-hit rate of the full collection: about 9.9%.
MCF10A rereplic: inducers of DNA re-replication in MCF 10A breast cells | MCF 10A DNA re-replication, Hoechst nuclear intensity, 48 h | Potency, µM (top dose mostly 46.1 µM), without a hit: top-dose activity, positive = re-replication, hits mostly activators | 2.9% of 350,000 active; also: potency is read from the fitted curve at half-maximal effect; % of control where 0% means no effect; nearly all actives have a fitted effect of over 50% in size
KB-3-1 tox: kills parental KB-3-1 adenocarcinoma cells. KB-3-1 viability, CellTiter-Glo ATP luminescence, 72 h. Potency, µM (highest dose often 46.1 µM), actives largely listed as cytotoxic. 1.4% of 400,000 active. AID 1347075; also: potency is read from the fitted curve at half-maximal effect; % is scaled to controls: 0 for no effect and ±100 for the full control effect; nearly all actives have a fitted effect of over 60% in size
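KB-3-1 cells, DMEM (no phenol red) + 10% FBS; compound by pin transfer, 72 h, 37 °C. Readout: CellTiter-Glo luminescence after 10 min. Data normalized, curve-fitted.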
KB-V1 cytotox: KB-V1 MDR subline cytotoxicity; KB-V1 MDR cells viability, CellTiter-Glo, 72 h; Potency, µM (top dose mostly 46.1 µM), actives largely listed as cytotoxic; 3.4% of 400,000 active; also: potency is read from the fitted curve at half-maximal effect; % is scaled to controls: 0 for no effect and ±100 for the full control effect; nearly all actives have a fitted effect of over 60% in size
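In this primary screen, KB-V1 cells overexpressing P-gp are incubated with library compounds (lowest to highest concentration) for 72 h at 37 degrees C before a luminescent ATP viability read.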
SW480 rerep: induces DNA re-replication in SW480 colon adenocarcinoma cells. SW480 DNA re-replication, Hoechst DNA content imaging, 48 h. Potency, µM (highest dose often 46.1 µM), for the others: at the top dose re-replication activation, actives largely listed as activators. 1.8% of 340,000 active; also: potency is read from the fitted curve at half-maximal effect; % of control where 0% means no effect; nearly all actives have a fitted effect of over 55% in size
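250 cells/well; 23 nL cpd via pin tool; 48 hr, 37 C, 5% CO2; Hoechst 40 min; imager read of total nuclear intensity, ex 405/em 500-530 nm.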
IL1B secr inh: blocks inflammasome-driven IL-1 beta release; THP-1 LPS/ATP IL-1B secretion, AlphaLISA, 16 h; stronger effect = lower value; activity change, % at 57.5 µM; 4.7% of 360,000 active; in the data active = activity change below about -50%; inconclusive = mostly about -30% to -49%; also: % is scaled to controls: 0 for no effect and ±100 for the full control effect
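THP-1 cells pretreated 1 hr with compounds (up to 57.5 uM final), then stimulated with LPS (250 ng/mL final) plus ATP (1.25 mM final); secreted IL-1B measured by AlphaLISA after 16 hr, decreased signal indicating inhibition.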
Starred values were filed as active, the others as inactive; i = inactive; ? = inconclusive; / = not tested or not shown. Unless noted, calls follow the shape of the dose curve; as a rule, active = well fitted curve in the direction sought with a large enough effect; inconclusive = small, poorly fitted or top-dose-only effect, or another doubt; inactive = no such curve, though single readings can be large; an effect the other way counts as inactive or inconclusive.

SMILES | MCF10A rereplic | KB-3-1 tox | KB-V1 cytotox | SW480 rerep | IL1B secr inh
C=CCN1CC(c2nc3ccccc3n2Cc2ccccc2)CC1=O (stereo not given) | 11.3% | i | 11.6µM* | -2.3% | -7.9
COc1ccccc1-c1ccc2c(c1)C(C)(Cc1ccc(OC(F)(F)F)cc1)C(=O)N2 (stereo not given) | / | i | i | / | -51.9*
CCn1nc(-c2ccc(C)cc2)nc2c(=O)n(C)c(=O)nc1-2 | / | i | i | / | /
Cc1cccc2sc(N(CCCN3CCOCC3)C(=O)CS(=O)(=O)c3ccc(F)cc3)nc12 | 0.5% | i | i | -366.0% | -11.8
CCCOc1ccc(/C=N/Nc2ccccc2[N+](=O)[O-])c(O)c1 | 15.7% | ? | ? | -82.5% | -7.5
CSc1nc(N2CCOCC2)c2c3c(sc2n1)CCC3 | 4.6% | i | i | -2.8% | 3.8
CN(CCO)CCC(=O)NC1(C)CS(=O)(=O)CC1S(=O)(=O)O (stereo not given) | 1.2% | i | i | -2.2% | -6.5
COc1ccc(N2CCN(C(=O)c3nn(-c4ccc(C)cc4)c(=O)n(C)c3=O)CC2)cc1 | / | i | i | / | /
C=CCSc1nnc(-c2cc3c(-c4ccccc4)nn(C)c3s2)n1C | 10.0% | i | ? | 3.8% | -62.0*
CC1CCN(c2ccc(C(=O)NCCc3ccccc3)cn2)CC1 | 10.7% | i | 13µM* | 9.7% | -24.7
CC1CN(c2nc3c(c(=O)n(Cc4ccc(Cl)cc4)c(=O)n3C)n2C)CC(C)O1 (stereo not given) | 20.5% | ? | 23.1µM* | -4.9% | -0.1
CCC(C(=O)NC1CCCC1)N(C(=O)Cn1nnc(-c2ccc(C)cc2)n1)C1CCCC1 (stereo not given) | -6.4% | i | i | 18.2% | -54.3*
CCN=c1scc(C)n1/N=C/c1ccc(O)c(O)c1O | -2.7% | i | i | -2.0% | -17.2
Cc1ccc(-c2cc(C(=O)O)c3cc(Br)ccc3n2)o1 | ? | i | ? | -5.1% | 0.0
CCN(CC)CCCn1c2c(c(SCC(=O)Nc3ccc(OC(F)(F)F)cc3)nc1=O)CCC2 | ? | i | i | 19.2% | -68.8*
C=CCSc1nnc(-c2cc3c(C(F)(F)F)nn(C)c3s2)n1C | 8.6% | i | i | -3.3% | -13.3
CC[C@@]1(c2ccccc2C)C(=O)N(C(=O)OC)N1C(=O)OC | -17.1% | i | ? | -5.2% | -58.1*
CCN(CC(=O)Nc1ccc2c(c1)OCCO2)CC(=O)Nc1ccccc1C(F)(F)F | 6.3% | i | 11.6µM* | -5.1% | 12.4
CCOC(=O)C1=C(C)NC(C)=C(C(=O)OCC)C1c1ccc(Br)o1 | ? | i | ? | 15.2% | -72.0*
CCOc1ccc(/C=N/NC(=O)CNC(=O)c2ccc(S(=O)(=O)N3CCOCC3)cc2)cc1 | -2.8% | i | i | 3.9% | 4.2
Cc1nc2ccc(-c3nc4ccccc4o3)cc2[nH]1 | 5.5% | i | ? | -11.1% | 197.3
Cc1ccc(-n2nc3c4c(cccc4c2=O)-c2ccccc2-3)cc1 | ? | ? | 8.2µM* | 1.2% | 7.9
Cc1ccc(C(C)C)c(OCc2ccc(C(=O)N/N=C/c3ccc(O)c(O)c3)cc2)c1 | ? | ? | ? | ? | -100.4*
O=C(NCc1ccncc1)C(=O)NCC(c1ccco1)N1CCN(c2ccccc2)CC1 (stereo not given) | 9.7% | i | ? | -9.7% | 31.7
O=c1c2sccc2n(Cc2cccc(F)c2)c(=O)n1-c1ccc(F)cc1 | ? | i | 8.2µM* | 3.5% | 0.0
CCc1nnc(NC(=O)C2CCCN(c3nc(C)cc(C)n3)C2)s1 (stereo not given) | 1.4% | i | 9.2µM* | 0.9% | 0.0
C=CCNC(=O)COc1ccc(S(=O)(=O)NC2CCCCC2)cc1 | 10.3µM* | i | i | 14.6µM* | 6.1

From PubChem BioAssay
